Assay outcomes (PubChem)
SMARCA2 activ: SMARCA2 function activation, primary screen; activation, % at 9.1 µM; 370,000 compounds, 1% hits; MG213 cells, MMTV-luciferase reporter, dexamethasone, overnight; in the data active = activation above about 7.8%;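 note: 0% = vehicle wells and 100% = reference activator wells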
DAX1 inh-1: inhibits human nuclear receptor DAX1 | HEK293 Gal4-DAX1 luciferase reporter, luminescence | inhibition, % at 6.75 µM | 340,000 compounds, 0.99% hits | AID 504766;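 active = inhibition above the mean over all tested compounds plus 3 SD, cut at about 4.2% in these data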;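 note: 0% = DAX1-transfected cells with DMSO and 100% = empty-vector control cells with DMSO; inhibition shows as a rise in luminescence from relieved DAX1 repression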
Target sequence (P51843 207-470 limits assumed): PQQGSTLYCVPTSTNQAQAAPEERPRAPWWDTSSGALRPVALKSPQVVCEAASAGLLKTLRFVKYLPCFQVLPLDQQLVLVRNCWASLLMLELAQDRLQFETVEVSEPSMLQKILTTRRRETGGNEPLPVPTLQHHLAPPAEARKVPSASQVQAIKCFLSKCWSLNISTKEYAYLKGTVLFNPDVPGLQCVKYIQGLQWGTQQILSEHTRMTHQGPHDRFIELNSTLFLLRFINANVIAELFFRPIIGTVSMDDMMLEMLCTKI
hcDAF12 agonist: activators of H. contortus DAF-12 nuclear receptor; HEK293 hcDAF-12 lit1-tk-luc reporter, luminescence; 0% DMSO, 100% Δ7-dafachronic acid; activation, % at 6.8 µM; 370,000 compounds, 1.4% hits; AID 652067;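 active = activation above the mean of all tested compounds plus 3 SD, cut at about 5.5% in these data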;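 note: 100% = response to 3 µM Δ7-dafachronic acid high control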
DAX1 inh-2: blocks DAX1 repression of SF-1 activated StAR promoter; HEK293T StAR-luciferase reporter, SF-1/DAX-1 repression relief; inhibition, % at 6.8 µM; 370,000 compounds, 1.1% hits;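 active = inhibition above the mean over all tested compounds plus 3 SD, cut at about 3.6% in these data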;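 note: 0% = DAX-1 cells with DMSO and 100% = cells lacking DAX-1 with DMSO; higher inhibition means more luminescence from relief of DAX-1 repression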
hgDAF12 agonist: hgDAF-12 agonism, primary luciferase screen; HEK293 GAL4-hgDAF12 UAS-luciferase reporter, agonist luminescence; normalized to butyrate control; 370,000 compounds, 1.8% hits; activation, % at 6.8 µM;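 active = activation above a cutoff set at the mean of all screened compounds plus 3 SD, cut at about 10% in these data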;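 note: 0% = DMSO wells and 100% = sodium butyrate wells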
ssDAF-12 act: activates DAF-12 receptor from parasite S. stercoralis. HEK293 ssDAF-12/GRIP1 lit1-tk-luc reporter, luminescence; % of 3 µM dafachronic acid response. AID 652126. 370,000 compounds, 1% hits. activation, % at 6.8 µM;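 active = activation above the mean over all tested compounds plus 3 SD, cut at about 0.9% in these data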;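 note: 0% = DMSO-only wells and 100% = 3 µM delta7-dafachronic acid wells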
Active calls of the source: *; . = no result shown. Rows were chosen to be rich in hits. Some 4.8% of all compounds tested hit in one or more screens of this group.

SMILES	SMARCA2 activ	DAX1 inh-1	hcDAF12 agonist	DAX1 inh-2	hgDAF12 agonist	ssDAF-12 act
COc1ccc2nc(/C(C#N)=C\c3ccc(C(=O)O)cc3)[nH]c2c1	7	0	4	2	13*	0
COc1cccc(CN(C)C(=O)CSCC(=O)Nc2ccc(C)cc2)c1OC	-2	2	0	-2	1	-1
COc1ccc(/C=N/NC(=O)c2cccnc2)c2ccccc12	0	0	-1	-1	0	-1
CN(CC(=O)Nc1ccccc1Cl)C(=O)CCNC(=O)Nc1ccccc1	2	-1	-2	-1	-1	-1
Nc1ccc(OCc2ccccc2)cc1[N+](=O)[O-]	-1	0	1	-1	11*	-1
O=c1c2ccccc2ncn1-c1ccc([N+](=O)[O-])cc1Cl	-3	5.0*	-3	0	-2	-1
Cc1cc(NC(=O)COc2ccccc2C)no1	6	0	1	3	8	0
Oc1ccc(Br)cc1-c1cc(-c2ccccc2Cl)[nH]n1	-2	0	4	1	11*	-1
O=C(CSc1cc(Cl)ccc1Cl)NC1CCCC1	-3	5.4*	-1	0	1	0
CNC(=O)Nc1ccc(S(N)(=O)=O)cc1	1	0	-1	0	-1	-1
CCn1c(SCC(=O)Nc2ccc(NC(C)=O)cc2)nc2c([nH]c3ccccc32)c1=O	-3	1	5.6*	0	1	1.1*
CC(=O)/C=C(/C)NC(Cc1c[nH]c2ccccc12)C(=O)O (configuration not stated)	-2	0	2	1	3	0
CC(C)[C@H](NC(=O)[C@@H]1Cc2c([nH]c3ccccc23)C2c3ccccc3C(=O)N21)C(=O)N1CCC[C@@H]1C(=O)O (some centres not stated)	3	4	5.7*	-1	1	0
O=C(NNC(=O)c1ccccc1O)c1ccc(Br)cc1	5	7.4*	-1	0	5	-1
Cc1onc(-c2ccccc2)c1C(=O)NC1CC1	-2	0	-1	1	1	1
Cc1oncc1-c1csc(-c2ccccc2)n1	2	5.3*	1	0	6	-1
Cc1ccc(CNC(=O)CSc2ncc(C(=O)Nc3ccccc3)c(=O)n2C)cc1	-1	2	2	1	0	1.6*
CC(C)(C)C(=O)[C@H]1[C@H](c2ccccc2)[C@@]2(N=C(c3ccccc3)OC2=O)C2c3ccccc3C=NN21 (some centres not stated)	-2	0	4	1	5	-1
CCN(CC)S(=O)(=O)c1ccc(N2CCCC2)c(NC(=O)Cc2cc(OC)c(OC)c(OC)c2)c1	-1	4.7*	-2	-1	0	-1
CCc1ccc(OCC(=O)N2CCc3ccccc32)cc1	4	1	4	1	12*	0
COc1cccc(OCc2cc(C(=O)N3CCCC3c3ccccn3)no2)c1 (configuration not stated)	1	0	1	3	12*	0
CCOc1ccc(N(CC(=O)N2CCCCCC2)S(C)(=O)=O)cc1	-3	1	0	0	0	-1
CSCCC(CO)NC(=O)OCc1ccccc1 (configuration not stated)	2	0	0	0	0	0
COc1ccc(S(=O)(=O)Nc2ccc3ccccc3c2)cc1C	2	0	-1	-1	-1	-1
COc1ccc(Nc2nccc3c2nnn3C)cc1	7	3	4	4.2*	7	0
SMILES	SMARCA2 activ	DAX1 inh-1	hcDAF12 agonist	DAX1 inh-2	hgDAF12 agonist	ssDAF-12 act
COC(=O)c1c(NC(=O)C2CCCCC2C(=O)O)sc2c1CCCCC2 (configuration not stated)	4	4.9*	3	2	3	0
COc1cccc(-c2nnn(CC(C)=O)n2)c1	0	1	4	1	11*	0
Oc1ccc(-c2nn[nH]n2)c2cccnc12	.	.	1	.	0	-2
CN1CCCN(Cc2cccc3ccccc23)CC1	6	0	2	0	0	-1
CCOc1cc(/C=N/Nc2ccccc2Cl)ccc1OCC(=O)O	4	-1	6.3*	2	0	0
CCOc1ccccc1/C=N/NC(=O)c1cc(C(C)C)[nH]n1	0	0	4	0	-2	0
C[C@H](CO)N1C[C@H](C)[C@@H](CN(C)C(=O)Nc2ccc3c(c2)OCO3)Oc2ccc(NC(=O)Cc3ccccc3)cc2C1=O	0	1	1	0	0	-1
C[C@H](NC(=O)c1ccco1)C(=O)Nc1ccc2c(c1)OCO2	-1	0	2	0	-1	-1
COc1ccc(-n2nc3ccc(N)cc3n2)cc1	-10	-2	-1	1	1	-1
Clc1ccc(CSc2nnc(-c3ccccn3)n2Cc2cccs2)cc1Cl	6	.	1	4.2*	1	0
COc1ccc(C2CC(c3ccc(OC)c(OC)c3)=NN2S(C)(=O)=O)cc1 (configuration not stated)	3	4.6*	4	2	13*	0
Cc1cccc(N=C2NN=C(c3ccccc3F)CS2)c1C	0	-1	-1	0	0	-2
Cc1ccccc1-n1nc2c(c1NC(=O)c1ccc(S(=O)(=O)N(C)C)cc1)CSC2	3	0	5.9*	1	-2	-1
Cn1cc(CC(=O)NCc2ccc(F)cc2)c2ccccc21	7	-1	-2	1	-1	-1
O=C1CCCc2c1sc1nc3n(c(=O)c21)CCCCC3	2	2	1	1	10*	-1
O=C1C(c2c(O)[nH]c3ccccc23)=Nc2ccccc21	7	1	5	0	4	1.3*
CC(C)(C)C(=O)O/N=C(\N)c1ccc(Br)cc1	0	0	3	0	-2	-1
CC(=O)c1ccc(NC(=O)C2(S(=O)(=O)c3ccccc3)CC2)cc1	0	0	0	0	1	-1
COc1ccc(Cc2nnc(SCC(=O)c3ccc(OC)cc3)o2)cc1	-4	-1	-3	-1	-1	-1
Cc1cc(OCCN2CCCC2)ccc1[N+](=O)[O-]	3	-1	-1	0	1	1.1*
FC(F)(F)c1ccc(Oc2ccc(Cl)cc2Br)nc1	2	0	-1	0	0	25*
CN(C)/C=N/c1ncc(C(=O)c2ccc(-c3ccccc3)cc2)s1	-3	0	0	0	12*	-2
O=C(N[C@@H]1C[C@H]2CC[C@@H]1C2)c1ccco1	-2	0	-1	0	1	-1
CC(=O)Nc1ccc(C(=O)Nc2ccc3c(c2)OCCO3)cc1	-2	-1	-1	0	0	-1
